Data: PubChem BioAssay AID463173 (ICCB-Longwood Screening Facility, Harvard Medical School, 2010)
Hit rate of the full screen: of about 52,000 compounds, about 4,300 (8.3%) were called active. Rule as the data show it: active = survival mostly below about 52% (no sharp cut-off); inactive = mostly above about 56%. Many of the other results were omitted from the sample, so actives are more common in it than they were.

Test system: DeltatarO mutant
Assay: S. aureus survival, RN4220 and DeltatarO strains – OD600, teichoic acid synthesis inhibitors, primary screen (AID 463173)
Conditions: S. aureus RN4220 wild type/DeltatarO growth, OD600, 18 h, hits give low values, screened at 18.75 µg/mL (by protocol)

SMILES | survival
COc1nnc(-c2ccc(N3CCCCC3)c(NC(=O)c3ccc(C)cc3)c2)c2ccccc12 | 26% (active)
COc1ccc(Cl)cc1NC(=O)c1c(NCc2ccc(C)o2)sc2c1CCC(C)C2 (centres undefined) | 81% (inactive)
Cc1ccccc1NS(=O)(=O)c1ccc(Br)s1 | 109% (inactive)
CCN(c1cccc(C)c1)S(=O)(=O)c1cc2c(cc1C)n(C)c(=O)c(=O)n2C | 85% (inactive)
Cc1cc(C)cc(N(CC(=O)Nc2c(C)cc(C)cc2C)S(=O)(=O)c2c(C)nn(C)c2C)c1 | -5% (active)
C=C(C)Cn1c(SCC(=O)c2ccc(Br)cc2)nc2sc3c(c2c1=O)CCCC3 | 50% (inactive)
COc1ccc(/C=C/c2nc(C#N)c(N3CCC(C)CC3)o2)cc1OC | 81% (inactive)
COc1ccc(/C=C/C(=O)Nc2ccc(C)cc2)cc1 | 77% (inactive)
COc1ccc(Cn2c(CCC(=O)Nc3cccc(OC)c3)nc3cccnc32)cc1 | 68% (inactive)
CCN(C(=O)Cn1cnc2c1c(=O)n(C)c(=O)n2C)c1ccccc1C | 87% (inactive)
CCOc1ccc(NC(=O)CCCc2nnc3n(C)c(=O)c4sccc4n23)cc1 | 78% (inactive)
N#C/C(=C\c1ccc(-c2ccc(C(=O)O)cc2)o1)c1nc2ccccc2[nH]1 | 77% (inactive)
CCOc1ccc(CNC(=O)Cn2c(=O)c3cccn3c3ccc(F)cc32)cc1OC | 47% (inactive)
Cc1cccc(C)c1OCC(=O)N1CCC(c2nc3ccccc3o2)CC1 | 86% (inactive)
CCC(=O)N1c2ccccc2CC1C(=O)NCc1ccc(OC(C)C)cc1 (centres undefined) | 97% (inactive)
O=C1c2[nH]nc(-c3ccccc3O)c2C(c2ccc(Cl)cc2)N1CCc1ccccc1 (centres undefined) | 4% (active)
Cc1ccc(-c2nc3ncccc3o2)cc1NC(=O)c1cccc(OCC(C)C)c1 | 42% (active)
Cc1ccc(-c2nc3ccccn3c2Nc2ccccc2C)s1 | 21% (active)
Cc1cc(Br)ccc1NC(=O)CCNS(=O)(=O)c1cccc2nonc12 | 43% (active)
COc1ccccc1Nc1c2c(nc3ccc(NC(=O)c4ccc(OC)c(OC)c4)cc13)CCCC2 | 59% (inactive)
CCC(=O)N=c1sc2ccccc2n1-c1ccccc1 | 71% (inactive)
COC(=O)c1sc2cccc(F)c2c1S(=O)(=O)Nc1ccc(C)cc1Cl | 91% (inactive)
Cc1cccn2cc(-c3cccc(NS(=O)(=O)c4ccc(Cl)c(Cl)c4)c3)nc12 | 101% (inactive)

SMILES | survival
COc1cc(Cl)c(C)cc1NC(=O)c1cnc(N2CCOCC2)c2ccccc12 | 71% (inactive)
COc1ccc2c(c1)Cc1sc(NC(=O)c3ccccc3C)nc1-2 | 102% (inactive)
CCCCSCCCNC(=O)CN1C(=O)c2cccnc2Oc2ccc(Cl)cc21 | 94% (inactive)
CCc1ccc(-c2nn(-c3ccc(OC)cc3)c3c2cnc2ccc(OC)cc23)cc1 | 14% (active)
Cc1ccc(S(=O)Cc2ccc(C(=O)NC3CCCCCC3)o2)cc1 (centres undefined) | 121% (inactive)
CCN(CCCNC(=O)Cn1ncc2c([nH]c3ccc(C)cc32)c1=O)c1ccccc1 | 115% (inactive)
CCn1cc2nc(SCc3ccccc3)n(Cc3ccc(C)cc3)c(=O)c2n1 | 93% (inactive)
Cc1ccc(C(C)C)c(OCC(=O)N2CCC(c3nc4ccccc4o3)CC2)c1 | 80% (inactive)
C=C(C)c1cccc(C(C)(C)NC(=O)NC2CC(C)(C)NC(C)(C)C2)c1 | 107% (inactive)
CCCCOc1cccc(C(=O)Nc2cccc(-c3nc4ncccc4o3)c2C)c1 | 47% (inactive)
Cc1noc(/C=C/c2ccccc2F)c1S(=O)(=O)N1CCC(C(=O)NCc2ccco2)CC1 | 107% (inactive)
CCn1cc(C(=O)N2CCN(c3ccc(C(C)=O)cc3)CC2)c2cc(OC)c(OC)cc2c1=O | 164% (inactive)
Cc1cccc(Nc2cc(C)nc3nc(-c4ccccc4)nn23)c1 | 95% (inactive)
COc1ccc(-c2noc(CSc3nnc(C)n3-c3ccc(OC)cc3)n2)cc1 | 77% (inactive)
Cc1cccc(NC(=O)CSc2nc(-c3ccccc3Cl)nc3c2Cc2c(CO)cnc(C)c2O3)c1C | 117% (inactive)
CCOC(=O)c1c(NC(=O)/C=C/c2ccc(Cl)cc2)sc2c1CCC(C)C2 (centres undefined) | 44% (active)
O=C(NCCn1cc(SCc2ccc(Br)cc2)c2ccccc21)c1cccs1 | 110% (inactive)
CC(C)(C)N(Cc1ccccc1)C(=O)CSc1nnc(CNc2ccc(F)cc2)o1 | 74% (inactive)
CCOc1ccc(-c2csc(-c3nc(-c4ccc(Br)s4)cs3)n2)cc1 | 83% (inactive)
CCN(CC)CC(=O)N1CCCC1=O | 100% (inactive)
COc1ccc(OC)c(NC(=O)Cc2coc3ccc(C(C)C)cc23)c1 | 73% (inactive)
N#Cc1ccccc1NC(=O)C(=O)NCCc1csc(-c2ccc(C(F)(F)F)cc2)n1 | 85% (inactive)
COc1ccc(-n2c(SCc3nc(-c4ccc(C)cc4)no3)nnc2-c2ccncc2)cc1 | 57% (inactive)

SMILES | survival
CC(=O)N1CCCc2cc(S(=O)(=O)N3CCCC(C(=O)Nc4ccc(C)cc4C)C3)ccc21 (centres undefined) | 71% (inactive)
CC1CCN(c2nc(-c3ccc(Br)cc3)nc3ccccc23)CC1 | 82% (inactive)
COc1cccc(NC(=O)c2c(-c3ccc(C)cc3)nnc3ccccc23)c1 | 78% (inactive)
COc1cc2ccccc2cc1C(=O)Nc1cccc(-c2nc3cc(C)ccc3o2)c1C | 55% (inactive)
Cc1ccc(NC(=O)CN2CCCN(Cc3ccccc3Cl)S2(=O)=O)c(C)c1 | 17% (active)
COc1cc(NC(=O)C(CC(C)C)N2Cc3ccccc3C2=O)cc(OC)c1 (centres undefined) | 108% (inactive)
Cc1nc(SCC(=O)OC(C)(C)C)c2c3c(sc2n1)CCCC3 | 7% (active)
COC(=O)c1cc2sccc2n1Cc1ccc(F)cc1 | 124% (inactive)
CC1CCc2c(sc3nnn(CC(=O)Nc4ccccc4Cl)c(=O)c23)C1 (centres undefined) | 71% (inactive)
CCC(C)NC(=O)c1nn(-c2ccc(C)cc2)nc1CO (centres undefined) | 94% (inactive)
Cc1ccc2nc(Cl)c3cc(C(=O)N4CCCCC4)sc3c2c1 | -8% (active)
CCCCC(CC)Cn1c(Oc2ccccc2)nc2c1c(=O)n(C)c(=O)n2C (centres undefined) | -15% (active)
Cc1cc(NC(=O)C2CCCN(S(=O)(=O)c3cn(C)cn3)C2)ccc1Br (centres undefined) | 102% (inactive)
COc1ccc(CCNC(=O)c2ccc3nc(CCc4ccccc4)oc3c2)cc1OC | 37% (active)
CCCn1c(-c2cccc(Br)c2)nc2ccccc21 | -4% (active)
CC(C(=O)O)N1CCCCC1 (centres undefined) | 79% (inactive)
CC(C)c1ccc(C2=CC(c3ccc(C(C)C)cc3)n3nnnc3N2)cc1 (centres undefined) | 67% (inactive)
COC(=O)C(NC(=O)CC(C)C)(Nc1nc2c(s1)CCCC2)C(F)(F)F (centres undefined) | 120% (inactive)
CC(C)CNS(=O)(=O)c1ccc(N2CCCCS2(=O)=O)cc1 | 82% (inactive)
O=C1c2[nH]nc(-c3ccccc3O)c2C(c2ccccc2F)N1Cc1ccncc1 (centres undefined) | 94% (inactive)
COc1cccc(NC(=O)Cn2c(=O)oc3cc(S(=O)(=O)N4CCCCC4)ccc32)c1 | 112% (inactive)
Cc1ccc(N2CC(NC(=O)C3CCCC3)CC2=O)cc1C (centres undefined) | 103% (inactive)
CCOc1cc(-c2nnc(SCC(=O)NCc3ccc(C)cc3)nc2-c2ccc(OC)c(OCC)c2)ccc1OC | 78% (inactive)

SMILES | survival
Cc1cc(C)n(-c2nc3ccccc3nc2Nc2cccc(C)c2C)n1 | 21% (active)
COc1cccc(-c2csc(N3CCN(C(=S)NCc4ccco4)CC3)n2)c1 | 91% (inactive)
CCOC(=O)c1ccc2ncc(C(=O)OCC)c(Nc3ccc(C)c(Br)c3)c2c1 | 39% (active)
CC1(C)Cc2ccccc2-c2nc(NN)[nH]c(=O)c21 | 67% (inactive)
CCOc1ccc(C2CC(=O)Nc3cc4c(cc32)OCO4)cc1OC (centres undefined) | 120% (inactive)
CN(CCC(N)=O)Cc1ccccc1 | 75% (inactive)
Cc1ccc(NC(=O)C2CCCN(S(=O)(=O)c3cccc4cccnc34)C2)cc1 (centres undefined) | 102% (inactive)
COc1nc(C)ccc1-c1noc(-c2ccccc2)n1 | 102% (inactive)
COc1ccc(NC(=O)N2CCc3c(sc4c3CCCC4)C2c2ccc(F)cc2)cc1 (centres undefined) | 101% (inactive)
Cc1ccc(Nc2ncnc3onc(C)c23)cc1Cl | 67% (inactive)
O=C(c1ccccc1)n1nc(-c2ccco2)nc1NCc1cccs1 | 81% (inactive)
COc1cccc(-c2nc(S(=O)(=O)c3ccc(Cl)cc3)c(NCc3ccccc3)o2)c1 | 180% (inactive)
Cc1ccc(S(=O)(=O)Nc2cccc(-c3ccc(N4CCCCC4)nn3)c2)s1 | 76% (inactive)
CC(=O)c1cccc(Nc2nc(-c3cccc(C)c3)nc3ccccc23)c1 | 4% (active)
COc1ccc(Cl)cc1C(=O)Nc1ccc2oc(-c3ccc(C(C)(C)C)cc3)nc2c1 | 82% (inactive)
COc1cc(C2c3c(-c4ccccc4O)n[nH]c3C(=O)N2Cc2ccncc2)ccc1O (centres undefined) | 90% (inactive)
CC(=O)c1ccc(N2CCN(c3nc4ccccc4c4nc(-c5cccc(C)c5)nn34)CC2)cc1 | 41% (active)
C=CCc1cccc2cc(NC(C)=O)c(=O)oc12 | 76% (inactive)
Cc1ccc2ccc(C(Nc3ccccn3)c3ccccc3)c(O)c2n1 (centres undefined) | 39% (active)
Cc1cccc(OCC(=O)Nc2ccc3nc(SCc4ccccc4)sc3c2)c1 | 112% (inactive)
